From the supplement of paper PMC3334620
Over roughly 33,000 sequences, “E-score (-0.5 to 0.5)” has its median near -0.054; the highest 2% begin near 0.39. Shown is part of a subset that was picked to be rich in the highest values.

molecular target: Ylr278c (UniProt Q05854); test: PBM E-score (8-mer binding enrichment) (E-score (-0.5 to 0.5)); higher = stronger / more preferred TF binding; settings: protein concentration: 200 nM; construct: GST-DNA-binding domain
Experimental: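 Universal 'all 10-mer' protein binding microarrays (Agilent AMADID 015681) probed with GST-tagged S. cerevisiae TFs (full-length or DBD) made by in vitro transcription/translation (PURExpress), about 100-200 nM. Bound TF was detected with fluorescent anti-GST. Each ungapped 8-mer (which stands for itself and its reverse complement) is scored by the PBM enrichment score (E-score), a modified Wilcoxon-Mann-Whitney statistic from -0.5 to +0.5, computed with the Universal PBM Analysis Suite. Scale: above 0.35 generally sequence-specific binding.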

Chain of UniProt Q05854 (Q05854 whole entry, the tested form may be a part): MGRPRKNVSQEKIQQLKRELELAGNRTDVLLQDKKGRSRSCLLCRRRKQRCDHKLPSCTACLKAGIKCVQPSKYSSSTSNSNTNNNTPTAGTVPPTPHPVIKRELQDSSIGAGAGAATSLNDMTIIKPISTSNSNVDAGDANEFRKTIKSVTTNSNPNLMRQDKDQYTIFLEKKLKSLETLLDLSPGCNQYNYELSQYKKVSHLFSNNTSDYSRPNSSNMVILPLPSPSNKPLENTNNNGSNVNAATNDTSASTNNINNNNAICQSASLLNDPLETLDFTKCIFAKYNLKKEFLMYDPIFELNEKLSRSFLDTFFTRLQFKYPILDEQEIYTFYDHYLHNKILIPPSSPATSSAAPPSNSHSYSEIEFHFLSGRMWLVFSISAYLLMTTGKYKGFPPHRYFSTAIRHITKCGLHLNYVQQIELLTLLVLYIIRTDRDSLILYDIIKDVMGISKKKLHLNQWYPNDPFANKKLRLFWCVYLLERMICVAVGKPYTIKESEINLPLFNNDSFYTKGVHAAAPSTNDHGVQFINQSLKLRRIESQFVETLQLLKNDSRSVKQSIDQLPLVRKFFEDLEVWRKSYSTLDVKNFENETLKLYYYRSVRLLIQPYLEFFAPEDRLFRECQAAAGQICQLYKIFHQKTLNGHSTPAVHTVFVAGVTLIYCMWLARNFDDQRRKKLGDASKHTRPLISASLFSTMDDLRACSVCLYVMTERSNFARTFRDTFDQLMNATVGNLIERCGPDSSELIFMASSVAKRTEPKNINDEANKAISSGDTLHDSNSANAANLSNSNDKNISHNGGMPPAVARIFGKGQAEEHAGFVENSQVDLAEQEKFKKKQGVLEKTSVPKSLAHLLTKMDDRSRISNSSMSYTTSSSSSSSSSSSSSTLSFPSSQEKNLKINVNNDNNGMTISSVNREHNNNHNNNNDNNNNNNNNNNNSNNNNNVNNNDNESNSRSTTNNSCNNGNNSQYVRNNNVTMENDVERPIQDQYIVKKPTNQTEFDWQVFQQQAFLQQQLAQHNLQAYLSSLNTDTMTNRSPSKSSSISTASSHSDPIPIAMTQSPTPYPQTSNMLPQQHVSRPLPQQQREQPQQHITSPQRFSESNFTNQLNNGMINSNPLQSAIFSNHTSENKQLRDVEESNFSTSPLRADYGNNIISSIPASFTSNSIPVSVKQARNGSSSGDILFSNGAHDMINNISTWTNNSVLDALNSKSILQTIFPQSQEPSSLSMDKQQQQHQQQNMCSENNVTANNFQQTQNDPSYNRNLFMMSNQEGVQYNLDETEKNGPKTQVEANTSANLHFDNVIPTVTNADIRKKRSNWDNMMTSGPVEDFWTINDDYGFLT

Sequence	PBM E-score
ATCGCCGC	0.295
CACCGATA	0.194
ACTCCTGG	-0.0351
AGAGTCGC	-0.14
AATCTCCC	0.0563
CGGATGTC	0.4
ATAAGTTA	-0.103
GGAATTCA	0.183
CCGATTCC	0.393
CTGGATTC	-0.00018
ACGCGGAG	0.421
ATGAGCCG	-0.00632
ACGGAGGA	0.383
CGGACCGC	0.392
AGACCCAC	-0.00095
CTGTCTGC	-0.222
CCCGGATA	0.351
AACACCTC	-0.251
ATCAAGGG	-0.1
CACCGAAC	0.102
TATCCTCA	-0.0486
ACTAGCCT	-0.0654
CACCGGAG	0.443
CCTGTCCC	-0.128

Sequence	PBM E-score
ATGAAGCC	0.0954
AGAATTCC	0.283
GCCGATAA	0.301
CGGGGGAA	0.255
CGCAACAC	0.111
GAATCCGA	0.368
AAAAGCCG	0.388
AGGCACTG	-0.178
CGTCGGAC	0.397
GAACTACC	0.0269
GTAAACAA	-0.0542
AAATCCCA	-0.101
CCTAGAAC	-0.0753
GACCGGGA	0.359
ATAGTCAG	-0.158
ATACCTTC	0.0292
CCGAGAAG	0.226
AAATCGGA	0.43
GGCCCGGA	0.395
CGGCGGAG	0.461
CGGGAGCC	0.0673
GCCCGGCA	0.255
AAGCGTCT	-0.176
CAATGGTG	-0.248

Sequence	PBM E-score
AGGATTTA	0.00139
CGAATGTC	0.101
ACCCCCGA	0.261
CTTTCATC	-0.135
ACCTCCAA	-0.209
CCTATCCG	0.114
GACGCGGC	0.079
GCGATCCC	0.0902
CGCCTCCA	0.0143
ATCTAACG	0.0888
ACCCGGAT	0.238
CCCGGAAG	0.39
GAACCGTA	-0.0428
TATACCAA	-0.101
CGGGATTA	0.406
AACCGCAC	-0.0338
AAACCTCC	0.147
CCTCCAAA	-0.14
CAAGCTGC	-0.103
CCGGACGA	0.406
GTGCGGAA	0.265
ACACCGCT	0.00228
AATCGGGC	0.0936
CACCCCAA	-0.0388

Sequence	PBM E-score
AGGCCGGA	0.419
CGGCGTTC	0.378
TTAACCAA	-0.136
GTGGGTGA	0.0373
GTAGGAGA	-0.0599
GCGCCGAA	0.302
GTAGGGCA	-0.038
GGGAATCA	-0.0137
TACCGGGA	0.381
CACCCCGG	0.314
ACACGGAT	0.199
ATTTATCC	0.163
ATTTCCCC	0.127
CTGGGCAC	-0.183
ACAGGAGA	-0.0277
ATTTCATC	0.166
CATCGGAG	0.457
CATGCTGC	-0.0378
GGGCGGAA	0.364
AGCTTACG	-0.143
GACAAGCC	-0.0446
TCTCCGAA	0.455
